Compounds without any hit were thinned out: in the full panel of roughly 83,000, 20% have a hit.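 Cell lines were cultured in 96-well plates, exposed to a single compound concentration, and assessed for percent growth 48 hours later.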 A number with no mark means an inactive call. The source made the active and inactive calls. How the source made its calls: active means growth percent below 10; inactive means the rest.

This note sets out measurements from PubChem BioAssay (NCI).

Common to all, as to assay: NCI-60 one-dose screen, 48 h (100 = growth as untreated, 0 = no growth, -100 = all killed)
Common to all, as to conditions: 10 µM unless noted

For experiment [1], the system named is DU-145 prostate.
Experiment [2] concerns K-562 leukemia.
Experiment [3] has as its system MALME-3M melanoma.
Experiment [4] has as its system MDA-MB-231 breast.
Experiment [5] has as its system RXF 393 renal.
For experiment [6], the system named is SF-268 CNS.
Experiment [7] relates to SF-295 CNS.
Experiment [8] deals with SF-539 CNS.
Experiment [9] deals with UACC-257 melanoma.
Experiment [10] has as its system M14 melanoma.
For experiment [11], the system named is HCT-15 colon.
The subject of experiment [12] is HT29 colon.
The subject of experiment [13] is SNB-75 CNS.
Experiment [14] deals with SNB-19 CNS.
For experiment [15], the system named is U251 CNS.
In experiment [16] the test system is PC-3 prostate.
Experiment [17] deals with SK-MEL-5 melanoma.
For experiment [18], the system named is UACC-62 melanoma.
For experiment [19], the system named is LOX IMVI melanoma.
Experiment [20] relates to SK-MEL-28 melanoma.

Consider `O=C(Nc1ccc(Nc2ccncc2)cc1)c1ccc([N+](=O)[O-])cc1`, for which the growth was 68.7% in [1]; 19.5% in experiment [2]; 59.1% in [3]; 93.5% in experiment [4]; 91.6% in experiment [5]; 91.9% in experiment [6]. Moreover, the growth in experiment [7] is 79.6%; in [8], 88.8%; in experiment [9], 96.9%; in experiment [10], 65.1%; in [11], 77.5%; in experiment [12], 63.4%. For the same molecule, the growth was 92% in experiment [13]; 80.1% in [14]; 38% in experiment [15]; 70% in [16]; 73.1% in [17]; 15.4% in [18]. Moreover, the growth in experiment [19] is 62.3%; in [20] it was 84.9%.
For the molecule `Cc1ccc(-c2cc(O)c(-c3ccc(C)cc3C)cc2O)c(C)c1`, the growth is 80% in [1]; 25.8% in experiment [2]; 115% in [3]; 58.2% in experiment [4]; 67.5% in experiment [5]; 57.4% in experiment [6]. The growth in experiment [7] was 65.7%; in experiment [8], 47.8%; in experiment [9] it was 79%; in [10] it was 66.8%; in experiment [11], 29.5%; in experiment [12] it was 42.3%. Besides, the growth was 45.9% in [13]; 71.9% in experiment [14]; 38.2% in [15]; 52.1% in experiment [16]; 12.4% in experiment [17]; 54.8% in experiment [18]. Also, the figures for the growth in experiment [19] and in [20] were 33.4% and 85.2%, respectively.
For `CC(C)=CCC[C@](C)(O)[C@H]1CC[C@]2(C)[C@@H]1CC[C@@H]1[C@@]3(C)CC[C@H](OC(=O)CCC(=O)O)C(C)(C)[C@@H]3CC[C@]12C`, the growth in [1] was 40.8% [100 µM]; in experiment [2] it was 24.2% [100 µM]; in [3], 10.5% [100 µM]; in experiment [4], 13.5% [100 µM]; in experiment [5] it was 37.8% [100 µM]; in [6] it was 52% [100 µM]. Moreover, the growth in experiment [7] was 4.05% [100 µM] (active); in experiment [8], 31% [100 µM]; in [9], 28.3% [100 µM]; in experiment [10] it was 30.2% [100 µM]; in [11] it was 19.3% [100 µM]; in [12] it was 2.98% [100 µM] (active). Further, the growth in experiment [13] was 43.3% [100 µM]; in experiment [14], 24.1% [100 µM]; in experiment [15], 2.41% [100 µM] (active); in experiment [16], 27.4% [100 µM]; in experiment [17], -41.3% [100 µM] (active); in [18], -75.4% [100 µM] (active). Further, the values for the growth in experiment [19] and in experiment [20] were -64.1% [100 µM] (active) and -46% [100 µM] (active), respectively.
For `COc1ccc(C=C2c3ccccc3-c3ccccc32)cc1`, the growth in experiment [1] was 84.6%; in experiment [2], 18.8%; in [3], 63.5%; in experiment [4], 59.2%; in experiment [5], 54.5%; in experiment [6], 53.8%. Also, the growth in experiment [7] was 31.7%; in experiment [8], 43.7%; in experiment [9] it was 52.3%; in [10] it was 30%; in [11], 25.8%; in experiment [12], 13.7%. The growth in [13] was 43.3%; in experiment [14], 51.4%; in experiment [15], 34.8%; in [16], 63.6%; in [17], 60.3%; in [18], 23.6%. Moreover, the results for the growth in [19] and in [20] were 41.3% and 64.9%, respectively.
On to `CC[C@]12C=CCN3CC[C@@]4(c5ccc(OC)cc5N(C)[C@H]4[C@@](O)(C(=O)OC)[C@@H]1OC(=O)CCC(=O)N[C@H](Cc1c[nH]c4ccccc14)C(=O)OC)[C@@H]32`, for which the growth was -49.9% [100 µM] (active) in [1]; 5.85% [100 µM] (active) in [2]; -68.8% [100 µM] (active) in experiment [3]; -71% [100 µM] (active) in experiment [4]; -60.6% [100 µM] (active) in experiment [5]; -43% [100 µM] (active) in experiment [6]. The growth is -38.4% [100 µM] (active) in [7]; -57.1% [100 µM] (active) in experiment [8]; -29.2% [100 µM] (active) in experiment [9]; -32.8% [100 µM] (active) in experiment [10]; -24.1% [100 µM] (active) in [11]; 5.23% [100 µM] (active) in experiment [12]. Besides, the growth in [13] was -68.8% [100 µM] (active); in [14], -51.2% [100 µM] (active); in experiment [15], 3.72% [100 µM] (active); in [16] it was -15.8% [100 µM] (active); in experiment [17] it was -53% [100 µM] (active); in experiment [18], -61.1% [100 µM] (active). In addition, the growth in [19] is -54.4% [100 µM] (active); in experiment [20] it was -49.6% [100 µM] (active).
`C[C@H]1[C@H](C)CC[C@]2(COC(=O)CCC(=O)O)CC[C@]3(C)C(=CC[C@@H]4[C@@]5(C)CCCNC(C)(C)[C@@H]5CC[C@]43C)[C@H]12`: the growth in experiment [1] is 79.8% [100 µM]; in [2], 48.9% [100 µM]; in [3], 77.1% [100 µM]; in experiment [4] it was 45.1% [100 µM]; in experiment [5], 53% [100 µM]; in experiment [6], 62.5% [100 µM]. Moreover, the growth in experiment [7] is 59.1% [100 µM]; in experiment [8], 50.9% [100 µM]; in [9], 78.5% [100 µM]; in [10] it was 92% [100 µM]; in experiment [11], 65.9% [100 µM]; in experiment [12], 52.2% [100 µM]. For the same molecule, the growth in [13] was -2.3% [100 µM] (active); in experiment [14], 53.1% [100 µM]; in experiment [15], 60.7% [100 µM]; in experiment [16], 32.7% [100 µM]; in experiment [17], 46.2% [100 µM]; in experiment [18], 56.3% [100 µM]. The growth is 70.5% [100 µM] in [19] and 82.2% [100 µM] in experiment [20].
For `Cn1cc(-c2nnc(-c3cn(C)c4ncccc34)o2)c2ccccc21`, the growth is 60% in experiment [1]; 10.3% in [2]; 19.3% in [3]; 38.5% in experiment [4]; 10% in experiment [5]; 51.1% in [6]. The growth in experiment [7] is 13.1%; in experiment [8], 27.7%; in experiment [9], 73.6%; in experiment [10], 35.5%; in experiment [11], 17.9%; in [12] it was 12.1%. Further, the growth in [13] was -18.3% (active); in [14], 42.3%; in [15], 30.1%; in experiment [16] it was 39.8%; in experiment [17] it was 0.903% (active); in experiment [18], 27.7%. For the same molecule, the growth is 48.6% in [19] and 55.9% in experiment [20].
